Reference: PubChem BioAssay
The list shows a part of the results. Active and inactive are the calls of the source. Rule as the data show it, unless noted: active = activation above about 8.9%; inactive = the rest.

Legend:
[1] = STAT1 signaling activators, confirmation, cell-based, HTS, luciferase reporter (AID 1262;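 active = activation above a set limit carried over from the earlier primary STAT1 screen, cut at about 140% in these data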;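 also: simple ratio to median IFN-gamma plus DMSO wells so 0% means no light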); details: NIH 3T3 STAT1-luciferase reporter, IFN-gamma potentiation, luminescence; at 5.7 µM; hits give high values; 100% = IFN-gamma EC80 alone, no compound
[2] = NF-kB reporter activators, TNF-alpha stimulated, counter-screen for STAT1 activator project, cell-based, HEK293T, luciferase luminescence (AID 1306;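 active = activation above the mean of solvent-only control wells plus 3 SD, set per campaign, cut at about 130% in these data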;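 also: TNF-alpha given at a submaximal dose yielding about 80% of full reporter signal; values are well signal over median control so 100% means no change and 0% no light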); details: at 5.7 µM, hits give high values, 100% = TNF-alpha with vehicle only
[3] = biological target: Signal transducer and activator of transcription 3 (Homo sapiens) (UniProt P40763); test: STAT3 reporter activation by STAT1 hits, confirmation, counter-screen for STAT1 activator project, U3A cells, luciferase, luminescence (AID 1316;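 active = activation above the solvent-only control well mean plus 3 SD, set per plate batch, cut at about 110% in these data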;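 also: 0% = no luminescence and 100% = median IL-6 plus DMSO wells; higher means more STAT3 reporter activation so hits are non-selective activators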); details: IL-6, luminescence, at 5.7 µM, hits give high values, 100 = IL-6 alone, no compound effect, cells lack STAT1
[4] = biological target: Nuclear receptor coactivator 3 (Homo sapiens) (UniProt Q9Y6Q9); test: SRC3 coactivator transcriptional activity inhibitors, confirmation, cell-based, luminescence, quadruplicate (AID 588792;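 active = mean inhibition over 43.08%, the solvent-only control mean plus 3 SD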;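 also: 0% = DMSO treated cells and 100% = gossypol at 36 µM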); details: HEK293 GAL4-SRC3 luciferase reporter, at 3.6 µM, hits give high values
[5] = test system: transactivating tegument protein VP16 (Human herpesvirus 1), Gal4-VP16 luciferase reporter; test: VP16 transactivation inhibitors, counter-screen for SRC3 inhibitor project, cell-based, luminescence, high throughput (AID 588794; in the data active = inhibition above about 30%); details: mammalian cells, VP16-driven luciferase reporter luminescence; at 3.6 µM; hits give high values
[6] = biological target: Nuclear receptor coactivator 1 (Homo sapiens) (UniProt Q15788); test: SRC1 coactivator transcriptional activity inhibitors, confirmation, cell-based, luminescence, quadruplicate (AID 588820;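 active = mean inhibition above 46.68%, the untreated control wells mean plus 3 SD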;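 also: 0% = DMSO wells and 100% = gossypol 36 µM treated wells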); details: HEK293 GAL4-SRC1 luciferase reporter, at 3.6 µM, hits give high values
[7] = VP16 transactivation inhibitors, counter-screen for SRC1 inhibitor project, cell-based, luminescence, high throughput (AID 588824; in the data active = inhibition above about 25%); details: cell-based VP16 transactivation luciferase luminescence; at 3.6 µM; hits give high values
[8] = biological target: Photoreceptor-specific nuclear receptor (Homo sapiens) (UniProt Q9Y5X4); test: NR2E3 agonist confirmation in cells, cell-based, luminescence, CHO-S two-hybrid (AID 624378;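 active = average inhibition above a cutoff equal to the mean inhibition of all tested compounds plus one SD, cut at about 70% in these data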;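 also: 0% = DMSO in NR2E3 cells and 100% = DMSO in cells lacking NR2E3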); details: CHO-S mammalian two-hybrid NR2E3-NCOR, luciferase luminescence; at 3.98 µM; hits give high values
[9] = GAL4-VP16 reporter modulators, confirmation, counter-screen for NR2E3 agonist project, cell-based, luminescence, CHO-S, high throughput (AID 624379;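 active = mean inhibition above a cutoff equal to the average over all tested compounds plus one standard deviation, cut at about 70% in these data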;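 also: 0% = DMSO with VP16-transfected cells and 100% = DMSO with cells lacking VP16; higher means less reporter light so more repression of VP16 activity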); details: CHO-S GAL4-VP16 luciferase reporter, at 3.98 µM, hits give high values
[10] = Gal4-VP16 luciferase reporter inhibitors, counter-screen for COUP-TFII antagonist project, cell-based, luminescence, HEK293 (AID 687007; in the data active = inhibition above about 13%); details: at 8.5 µM, hits give high values
[11] = biological target: COUP transcription factor 2 (Homo sapiens) (UniProt P24468); test: NR2F2 transcriptional activity inhibitors, confirmation, cell-based, luciferase reporter, HEK293, triplicate (AID 687008;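 active = mean inhibition over three repeats above a set limit taken from the earlier primary screen, cut at about 38% in these data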;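 also: 100% = cells given the luciferase reporter alone without the COUP-TF2 vector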); details: HEK293 NGFI-A luciferase reporter, luminescence; at 8.5 µM; hits give high values
[12] = test system: HIV-1 integrase (multimerization); test: HIV-1 IN multimer formation enhancers, counter-screen for LEDGF/p75 integration inhibitor project, biochemical, TR-FRET (AID 1053131); details: TR-FRET HIV-1 integrase multimerization, at 7.7 µM, hits give high values
[13] = TR-FRET optical interference artefacts, confirmation, artefact control for LEDGF/p75-dependent integration inhibitor project, biochemical, HIV-1 IN multimerization (AID 1053135;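 active = inhibition above the mean over all tested compounds plus 3 SD, which no compound reached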;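 also: 0% = integrase with antibodies and DMSO and 100% = antibodies without integrase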); details: TR-FRET optical interference counterscreen, at 7.7 µM, hits give high values
[14] = test system: HIV-1 integrase / human LEDGF/p75 complex; test: inhibitors of HIV-1 IN-LEDGF/p75 DNA integration, confirmation, biochemical, TR-FRET (AID 1053136; in the data active = inhibition above about 14%); details: TR-FRET LEDGF/p75-dependent HIV-1 integration, at 3.7 µM, hits give high values
[15] = test system: TLR4-MyD88 interaction (human), BLA complementation; test: TLR4-MyD88 association inhibitors, retest, confirmation, cell-based, HeLa CL3-4, BLA complementation, FRET ratio (AID 941;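 active = mean inhibition across three repeat runs above about 25% carried over from the earlier screen, limit read from the data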;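 also: plate controls were DMSO only for no effect and clavulanic acid blocking BLA at full dose for full effect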); details: CCF4 FRET ratio, at 8.4 µM, hits give high values
[16] = inhibitors of full-length beta-lactamase reporter, confirmation, artefact control for TLR4-MyD88 binding inhibitor project, cell-based, HeLa, full-length BLA, CCF4 FRET ratio (AID 1237;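 active = mean inhibition over three repeats above about 26% taken from the earlier screen, limit read from the data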;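 also: HeLa cells stably expressing beta-lactamase reporter as counterscreen for TLR4-MyD88 inhibitors; 0% = DMSO and 100% = clavulanic acid full inhibition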); details: at 8.4 µM, hits give high values
[17] = growth loss of phage-infected E. coli expressing H. pylori AddAB, confirmation, AddAB inhibitor project, absorbance, E. coli V3065, T4 phage, triplicate (AID 488942;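 active = mean inhibition above a set limit taken from the earlier primary screen, cut at about 13% in these data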;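 also: higher means less bacterial growth since AddAB block lets phage replicate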); details: OD, at 11.9 µM, hits give high values, T4 phage with gene 2 nonsense mutations
[18] = growth loss of RecBCD+ E. coli with mutant T4 phage, counter-screen for AddAB inhibitor project, absorbance, V66 E. coli (AID 488955;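 active = mean inhibition above the mean of solvent-only control wells plus 3 SD, cut at about 4% in these data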;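 also: optical density read after an 18 h incubation at 37 °C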); details: OD growth, at 11.9 µM, hits give high values
[19] = bacterial viability inhibition counter-screen, confirmation, counter-screen for AddAB inhibitor project, absorbance (AID 488956; in the data active = inhibition above about 25%); details: absorbance (AddAB counterscreen), at 11.9 µM, hits give high values
[20] = growth loss of phage-infected RecBCD+ E. coli, confirmation, RecBCD inhibitor project, absorbance, E. coli V66, T4 gene 2 phage (AID 651982;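 active = mean inhibition over triplicates exceeding the hit threshold derived in the original primary screen, cut at about 11% in these data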); details: E. coli V66 + T4 2- phage, growth OD; at 11.9 µM; hits give high values
[21] = E. coli viability inhibition, counter-screen for RecBCD inhibitor project, absorbance, high throughput (AID 651983; in the data active = inhibition above about 20%;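 also: E. coli strain V66 grown with compound alone and no phage infection; 0% = bacteria with DMSO vehicle only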); details: absorbance (OD) growth, at 11.9 µM, hits give high values
[22] = growth loss of phage-infected AddAB-carrying E. coli, confirmation, counter-screen for RecBCD inhibitor project, absorbance, E. coli V3065, T4 phage (AID 651984;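 active = mean inhibition above the solvent-only control wells' mean plus 3 SD, cut at about 22% in these data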;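 also: higher means less bacterial growth from phage killing when AddAB is blocked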); details: E. coli expressing H. pylori AddAB + T4 phage, OD growth; at 11.9 µM; hits give high values; gene 2 mutant T4, recBCD-deleted host
[23] = compounds interfering with TAMRA-BSA probe, counter-screen for TCR-CD3 interaction inhibitor project, biochemical, fluorescence, TAMRA-labeled BSA (AID 652035; in the data active = inhibition above about 23%;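 also: 0% = buffer low control and 100% = reference high control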); details: TAMRA-labeled BSA probe fluorescence counterscreen; at 9.4 µM; hits give high values
[24] = test system: T-cell receptor (TCR)-CD3 interaction, human; test: TCR-CD3 interaction inhibitors, retest, confirmation, biochemical, fluorescence, TAMRA-labeled TCR probe (AID 652036; in the data active = inhibition above about 19%); details: TAMRA-labeled TCR probe fluorescence binding assay; at 9.4 µM; hits give high values

Sequence of Nuclear receptor coactivator 3 (Homo sapiens) (Q9Y6Q9 whole entry, looked up, the tested form may be a part): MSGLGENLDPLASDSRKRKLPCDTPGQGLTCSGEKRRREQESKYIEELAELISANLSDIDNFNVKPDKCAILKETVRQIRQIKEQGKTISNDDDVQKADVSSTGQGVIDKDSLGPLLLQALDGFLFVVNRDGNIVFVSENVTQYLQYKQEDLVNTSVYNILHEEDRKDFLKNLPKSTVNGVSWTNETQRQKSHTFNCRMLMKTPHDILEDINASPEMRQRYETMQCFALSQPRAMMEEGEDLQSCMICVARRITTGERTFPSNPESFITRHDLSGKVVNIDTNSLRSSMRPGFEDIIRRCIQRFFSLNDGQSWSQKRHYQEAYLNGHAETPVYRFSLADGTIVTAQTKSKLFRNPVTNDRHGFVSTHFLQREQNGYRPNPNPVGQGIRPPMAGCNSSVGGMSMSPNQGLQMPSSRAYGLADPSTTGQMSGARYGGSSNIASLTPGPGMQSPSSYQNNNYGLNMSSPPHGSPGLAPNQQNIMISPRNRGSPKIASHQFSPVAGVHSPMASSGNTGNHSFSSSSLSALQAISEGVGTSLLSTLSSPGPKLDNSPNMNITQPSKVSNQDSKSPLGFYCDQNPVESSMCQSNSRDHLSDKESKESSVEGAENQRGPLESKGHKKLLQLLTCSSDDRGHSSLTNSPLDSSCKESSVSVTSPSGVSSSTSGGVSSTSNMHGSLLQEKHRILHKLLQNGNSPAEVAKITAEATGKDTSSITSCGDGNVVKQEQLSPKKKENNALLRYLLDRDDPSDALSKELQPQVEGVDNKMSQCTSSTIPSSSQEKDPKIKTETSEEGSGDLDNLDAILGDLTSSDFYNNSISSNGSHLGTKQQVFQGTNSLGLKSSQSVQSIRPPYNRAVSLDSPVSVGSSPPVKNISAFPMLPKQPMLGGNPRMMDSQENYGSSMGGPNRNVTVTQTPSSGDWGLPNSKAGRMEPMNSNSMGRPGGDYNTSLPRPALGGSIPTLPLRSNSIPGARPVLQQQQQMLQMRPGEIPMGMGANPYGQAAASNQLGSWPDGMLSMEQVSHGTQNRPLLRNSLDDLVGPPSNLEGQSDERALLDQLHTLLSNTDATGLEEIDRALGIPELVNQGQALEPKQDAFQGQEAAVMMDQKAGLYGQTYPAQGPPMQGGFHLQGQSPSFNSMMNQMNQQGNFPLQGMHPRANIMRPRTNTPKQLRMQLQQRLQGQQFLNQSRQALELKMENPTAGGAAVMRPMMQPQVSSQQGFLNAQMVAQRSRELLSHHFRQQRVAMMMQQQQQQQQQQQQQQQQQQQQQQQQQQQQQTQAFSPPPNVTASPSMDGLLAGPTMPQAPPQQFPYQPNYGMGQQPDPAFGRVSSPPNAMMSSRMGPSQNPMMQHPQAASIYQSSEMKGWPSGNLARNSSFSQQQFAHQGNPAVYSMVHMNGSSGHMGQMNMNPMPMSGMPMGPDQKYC
Sequence of COUP transcription factor 2 (Homo sapiens) (P24468 whole entry, looked up): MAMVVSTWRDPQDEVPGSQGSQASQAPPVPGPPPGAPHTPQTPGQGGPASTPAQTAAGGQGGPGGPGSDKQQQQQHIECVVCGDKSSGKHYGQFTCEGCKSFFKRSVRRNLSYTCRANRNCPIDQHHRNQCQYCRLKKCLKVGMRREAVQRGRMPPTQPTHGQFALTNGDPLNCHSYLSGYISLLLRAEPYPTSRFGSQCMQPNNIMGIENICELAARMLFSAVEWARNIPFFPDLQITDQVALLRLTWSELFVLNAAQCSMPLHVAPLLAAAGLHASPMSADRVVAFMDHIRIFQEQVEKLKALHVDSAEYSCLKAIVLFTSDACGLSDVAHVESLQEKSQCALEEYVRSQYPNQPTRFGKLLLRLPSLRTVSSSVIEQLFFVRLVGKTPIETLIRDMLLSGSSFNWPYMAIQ
Sequence of Photoreceptor-specific nuclear receptor (Homo sapiens) (Q9Y5X4 whole entry, looked up, the tested form may be a part): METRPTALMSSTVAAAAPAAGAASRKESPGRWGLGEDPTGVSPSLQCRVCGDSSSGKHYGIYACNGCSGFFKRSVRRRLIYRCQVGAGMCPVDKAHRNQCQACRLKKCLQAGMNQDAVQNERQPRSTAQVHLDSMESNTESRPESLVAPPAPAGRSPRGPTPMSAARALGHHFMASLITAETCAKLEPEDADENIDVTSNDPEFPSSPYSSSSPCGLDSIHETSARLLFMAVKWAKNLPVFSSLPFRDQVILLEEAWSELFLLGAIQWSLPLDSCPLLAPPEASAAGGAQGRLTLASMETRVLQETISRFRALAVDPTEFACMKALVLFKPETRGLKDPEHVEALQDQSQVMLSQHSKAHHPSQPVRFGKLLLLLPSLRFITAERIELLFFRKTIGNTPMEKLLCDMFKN
Sequence of Nuclear receptor coactivator 1 (Homo sapiens) (Q15788 whole entry, looked up, the tested form may be a part): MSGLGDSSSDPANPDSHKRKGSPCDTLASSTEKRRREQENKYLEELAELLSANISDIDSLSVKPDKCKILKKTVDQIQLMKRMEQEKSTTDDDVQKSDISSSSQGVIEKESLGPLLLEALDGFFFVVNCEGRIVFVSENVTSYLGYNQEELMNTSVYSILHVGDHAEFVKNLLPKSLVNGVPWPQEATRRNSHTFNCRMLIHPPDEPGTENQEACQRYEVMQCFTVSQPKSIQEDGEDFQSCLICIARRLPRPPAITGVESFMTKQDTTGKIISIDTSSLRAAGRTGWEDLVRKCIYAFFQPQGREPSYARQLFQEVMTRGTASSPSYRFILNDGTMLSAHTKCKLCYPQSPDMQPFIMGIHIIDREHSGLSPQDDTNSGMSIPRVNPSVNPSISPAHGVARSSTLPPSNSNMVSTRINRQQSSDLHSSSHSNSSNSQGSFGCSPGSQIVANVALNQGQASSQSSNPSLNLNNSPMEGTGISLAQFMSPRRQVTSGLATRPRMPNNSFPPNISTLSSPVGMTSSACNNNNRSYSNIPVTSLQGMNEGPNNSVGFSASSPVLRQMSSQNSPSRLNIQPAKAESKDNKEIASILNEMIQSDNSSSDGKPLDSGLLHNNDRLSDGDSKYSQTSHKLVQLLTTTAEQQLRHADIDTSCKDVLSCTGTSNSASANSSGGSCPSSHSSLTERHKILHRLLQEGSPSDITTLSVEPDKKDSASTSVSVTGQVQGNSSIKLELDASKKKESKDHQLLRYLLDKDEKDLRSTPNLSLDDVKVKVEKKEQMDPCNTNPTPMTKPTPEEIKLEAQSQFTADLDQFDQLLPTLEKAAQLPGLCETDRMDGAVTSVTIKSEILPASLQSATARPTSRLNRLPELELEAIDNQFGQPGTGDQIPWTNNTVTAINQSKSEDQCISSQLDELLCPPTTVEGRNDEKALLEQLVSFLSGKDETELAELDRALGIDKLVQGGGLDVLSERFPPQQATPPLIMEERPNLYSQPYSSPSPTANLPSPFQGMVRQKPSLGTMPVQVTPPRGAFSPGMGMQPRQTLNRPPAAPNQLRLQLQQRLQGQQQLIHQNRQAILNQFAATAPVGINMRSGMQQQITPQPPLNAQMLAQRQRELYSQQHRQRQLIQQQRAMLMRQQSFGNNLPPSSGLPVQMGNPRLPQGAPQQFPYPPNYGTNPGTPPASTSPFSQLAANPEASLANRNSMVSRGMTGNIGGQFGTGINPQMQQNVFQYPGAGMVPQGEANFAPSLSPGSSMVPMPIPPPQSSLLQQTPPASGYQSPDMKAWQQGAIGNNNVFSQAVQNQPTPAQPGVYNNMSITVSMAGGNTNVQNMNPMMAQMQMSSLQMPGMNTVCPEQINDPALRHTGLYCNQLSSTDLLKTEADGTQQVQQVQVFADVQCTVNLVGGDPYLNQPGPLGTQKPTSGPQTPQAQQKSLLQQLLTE

CC1CN/C(=C\C(=O)c2ccc(Br)cc2)C(=O)N1 (stereo not given)
inactive: activation (% of control) [2] 117% | activation (% of control) [3] 87.3%
active: activation (% of control) [1] 250%

COc1ccc2c(c1)c(=Cc1ccc(N(C)C)cc1)c1cc(-c3ccccc3)[n+](C)n12
active: inhibition [4] 68.3% | inhibition [5] 82% | inhibition [6] 69.4% | inhibition [7] 83.8% | inhibition [8] 99% | inhibition [9] 81.4% | inhibition [10] 40.1% | inhibition [11] 86.4%
inactive: activation [12] 6.29% | inhibition [13] -22.4% | inhibition [14] -6.4%

O=C(c1ccc(Cl)cc1)c1cnc(Nc2ccccc2)s1
inactive: inhibition [15] 9.98%
active: inhibition [16] 29.5%

C=CC1=C(C(=O)O)N2C(=O)[C@@H](NC(=O)/C(=N/OCC(=O)O)c3csc(N)n3)[C@H]2SC1
active: inhibition [17] 102% | inhibition [18] 100% | inhibition [19] 101% | inhibition [20] 100% | inhibition [21] 101% | inhibition [22] 101% | inhibition [24] 20% | activation [12] 42.3% | inhibition [14] 90.4%
inactive: inhibition [23] 6.41% | inhibition [13] -213%

CC(C)c1ccc(NC(=O)NC2CCCCC2)cc1
active: activation (% of control) [1] 191% | activation (% of control) [3] 129%
inactive: activation (% of control) [2] 128%
